Measured values reported in PubChem BioAssay AID2018 (Sanford-Burnham Center for Chemical Genomics, 2009).
Out of some 1,200 compounds screened, about 600 (50%) were called active. Cut-off read from the data, not from the text of the source: active = inhibition above about 42%; inactive = the rest. So high a share suggests a set chosen from earlier hits. The list shows a part of the results. Measured potencies and affinities stand elsewhere.

molecular target: SUMO-conjugating enzyme UBC9 (Homo sapiens) (UniProt P63279); assay: SUMOylation inhibitor hit validation, confirmation, SUMOylation inhibitor project, biochemical, AlphaScreen (AID 2018); settings: AlphaScreen in vitro SUMOylation assay; at 35 µM; active compounds read high
Sequence (P63279 whole entry, looked up): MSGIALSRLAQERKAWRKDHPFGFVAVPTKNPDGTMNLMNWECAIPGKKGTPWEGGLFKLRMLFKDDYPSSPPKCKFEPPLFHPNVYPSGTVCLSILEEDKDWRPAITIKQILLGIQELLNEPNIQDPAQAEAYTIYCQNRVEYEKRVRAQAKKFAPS

Row | Compound | inhibition
1 | Cc1cc(Br)ccc1-n1[nH]c(C)c(C=Nc2cccc3nsnc23)c1=O | 39.7% (inactive)
2 | CC1=NN(c2ccc(Br)cc2)C(=O)/C1=C/c1cccs1 | 59.4% (active)
3 | Cc1nnc(N/N=C\c2ccc(-c3ccccc3[N+](=O)[O-])o2)n1N | -4.6% (inactive)
4 | COc1ccc(CC2=C(O)c3ccccc3C(=O)C2=O)cc1 | 19.6% (inactive)
5 | CC(C)(C)C1CCC2(CC1)Nc1cccc3cccc(c13)N2 | 52.8% (active)
6 | c1ccc(Nc2ccccc2Nc2ccccn2)nc1 | -1.2% (inactive)
7 | Cc1ccc(N2CSC3=C(C#N)C(c4cccs4)CC(=O)N3C2)cc1 (configuration not stated) | 38.3% (inactive)
8 | CCCC(=O)NC(=S)Nc1cccc2c(O)cccc12 | 10.1% (inactive)
9 | CN(C)c1ccc(NC(=O)CSc2nnc(-c3ccco3)c(-c3ccco3)n2)cc1 | 46.4% (active)
10 | Cc1nc2c3cc(F)ccc3n(Cc3ccc(F)cc3)c2s1 | 20.7% (inactive)
11 | Cc1ccc(NC(=O)CCC(=O)OCC(=O)c2ccc(-c3ccccc3)cc2)cc1 | 22.2% (inactive)
12 | O=[N+]([O-])c1cccc2cn[nH]c12 | -0.5% (inactive)
13 | CCCCn1c(=O)[nH]c2nc3cc(N)ccc3nc2c1=O | 9.9% (inactive)
14 | O=[N+]([O-])c1c(NCCO)cc(N2CCC3(CC2)OCCO3)c2nonc12 | 8.2% (inactive)
15 | O=C(N/N=C/c1ccccc1)c1ccc(CN2C(=O)c3cccc4cccc2c34)cc1 | 51.5% (active)
16 | S=C(Nc1ccc2nsnc2c1)NC1CCCCC1 | 95.3% (active)
17 | Cc1sc2nc3ccc(NCc4ccco4)nn3c(=O)c2c1C | 0.9% (inactive)
18 | O=C(N/N=C/c1ccc(O)c2ncccc12)c1cccc(Br)c1 | 65.3% (active)
19 | Cc1cc(-c2csc(NC(=O)c3ccc(=O)[nH]c3)n2)c(C)n1Cc1ccccc1 | 29.1% (inactive)
20 | CC(C)c1ccccc1NC(=O)COc1ccc(C(=O)NCCc2ccccc2)cc1 | 26.7% (inactive)
21 | Oc1ccc(C=Nc2cccc3ccccc23)c(O)c1 | 42.8% (active)

Row | Compound | inhibition
22 | COc1ccc(C2C(C(C)=O)=C(O)C(=O)N2C)c(OC)c1 (configuration not stated) | -14.2% (inactive)
23 | C=CCn1c(N)c(C(=O)Nc2cccc(C)c2)c2nc3ccccc3nc21 | 8.9% (inactive)
24 | CC(C)=CCC1=C(OCC(=O)O)C(=O)c2ccccc2C1=O | 99.7% (active)
25 | NC1=NC(c2ccc(Cl)cc2)N(c2ccc(S(N)(=O)=O)cc2)C(N)=N1 (configuration not stated) | 25.2% (inactive)
26 | CC(=O)Nc1ccc(-c2nc3ccc(NC(C)=O)cc3o2)cc1 | 25.1% (inactive)
27 | CN1CCCc2cc3c(C(F)(F)F)cc(=O)oc3nc21 | -9% (inactive)
28 | C[n+]1cccc2ccc3c(c21)OC(N)=C(C#N)C3c1ccccc1 (configuration not stated) | -6.6% (inactive)
29 | CN(CCO)c1nc(N)c2c(N)nc3c(c2c1C#N)CC(=O)N3C1CCCC1 | 29.5% (inactive)
30 | O=C(NCc1ccco1)Nc1ccc2snnc2c1 | 11% (inactive)
31 | O=C(N/N=C/c1cc(Cl)cc([N+](=O)[O-])c1O)c1ccccc1NS(=O)(=O)c1cccs1 | 101% (active)
32 | NNC(=O)c1oc2nc(-c3cccs3)cc(-c3ccco3)c2c1N | 43.3% (active)
33 | CCN(CC)S(=O)(=O)c1cc(C)ccc1SC | -1% (inactive)
34 | COc1cc(C)c2c(c1C=O)Oc1c(c(C)c(O)c3c1C(O)OC3=O)OC2=O (configuration not stated) | 95% (active)
35 | Fc1cccc(NC(=S)Nc2cccc3ccccc23)c1 | 24.1% (inactive)
36 | Cc1ccc(NC(=O)CN2C(=O)S/C(=C/c3ccc(-c4cc(C(=O)O)ccc4C)o3)C2=O)cc1C | 101% (active)
37 | COc1ccc(C=Nc2ccc3[nH]ncc3c2)c(O)c1 | 19.3% (inactive)
38 | O=C(Nc1ccc(-n2nncc2-c2ccco2)cc1)c1cc2ccccc2oc1=O | 35.2% (inactive)
39 | Cn1c2ccc(Cl)cc2c2nc3ccccc3nc21 | 4.7% (inactive)
40 | O=C(O)/C=C\c1cn(-c2ccccc2)nc1-c1cc2ccccc2o1 | 27.9% (inactive)
41 | Cc1[nH][nH]c(=O)c1C(c1c(C)[nH][nH]c1=O)c1cn(Cc2cccc3ccccc23)c2ccccc12 | 32.5% (inactive)
42 | COCCNC(=O)c1c(N)n(CCCn2ccnc2)c2nc3ccccc3nc12 | 5.2% (inactive)

Row | Compound | inhibition
43 | O=C(O)CCCCCNc1ccc2nsnc2c1[N+](=O)[O-] | -10.2% (inactive)
44 | CCOC(=O)C(CCCCOc1ccc([N+](=O)[O-])cc1)C(=O)OCC | -21.9% (inactive)
45 | CCOC(=O)N1CCN(C2=C(NS(=O)(=O)c3ccc(NC(C)=O)cc3)C(=O)c3ccccc3C2=O)CC1 | 53.7% (active)
46 | N#Cc1c(N)n(CCNC(=O)c2ccccc2)c2nc3ccccc3nc12 | 29.4% (inactive)
47 | CN(C)CCNS(=O)(=O)c1ccc2c3c(cccc13)C(=O)N2 | 15.4% (inactive)
48 | COc1ccc2c(c1)-c1nc(/N=C/c3ccc(O)cc3)sc1CC2 | 30.9% (inactive)
49 | C=CCNC(=O)C(C#N)c1nc2ccccc2nc1N1CCCCCC1 (configuration not stated) | 30.3% (inactive)
50 | Cc1occc1C(=O)N1CCN(c2ccccc2)CC1 | 19.6% (inactive)
51 | O=[N+]([O-])c1ccc(C2Nc3cccc4cccc(c34)N2)cc1 | 49.3% (active)
52 | Cn1c(C(=O)N2COCC2(C)C)cc2c(=O)n3ccccc3nc21 | -16.1% (inactive)
53 | CN(C(=O)CSc1nnc(NCc2ccccc2)s1)C1CCS(=O)(=O)C1 (configuration not stated) | 12.1% (inactive)
54 | CCOC(=O)CCc1c(C)c(C#N)c2[nH]c3ccccc3n2c1=O | 73.9% (active)
55 | CCC(=O)N1CCc2cc(S(=O)(=O)NC(C(=O)NCc3ccc(C)cc3)C(C)C)ccc21 (configuration not stated) | 37.4% (inactive)
56 | CCN(CC)CCNS(=O)(=O)c1ccc2c3c(cccc13)C(=O)N2 | -8.8% (inactive)
57 | Cc1ccc(C)c(S(=O)(=O)c2c(N)n(/N=C/c3ccco3)c3nc4ccccc4nc23)c1 | 23% (inactive)
58 | CN1C(=O)c2cccc3c(S(=O)(=O)NCCc4ccccc4)ccc1c23 | -13% (inactive)
59 | O=c1cc(-c2ccc(F)cc2)[nH][nH]1 | 24.9% (inactive)
60 | COc1cccc(C(=O)Nc2cccc(C(=O)NC3=NN(c4c(Cl)cc(Cl)cc4Cl)C(=O)C3)c2)c1 | 101% (active)
61 | Cc1ccc(C)c(S(=O)(=O)Nc2cc(SCC(=O)O)c(O)c3ccccc23)c1 | 51.2% (active)
62 | CC(C)c1onc(C(=O)N2CCC(C(N)=O)CC2)c1[N+](=O)[O-] | -13.8% (inactive)
